PubChem BioAssay (NCI)
Compounds without any hit were thinned out: in the full panel of roughly 83,000, 20% have a hit.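 Interpretation: 100, growth as untreated; towards 0, rising growth inhibition; 0, no net growth; 0 to -100, cell death. Compounds scoring below 10 were considered active.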 Calls of active or inactive are those of the source.

Tests used:
Test in all cases: NCI-60 one-dose screen, 48 h (100 = growth as untreated, 0 = no growth, -100 = all killed)
Settings in all cases: 10 µM unless noted
[1] = test system: T-47D breast
[2] = test system: BT-549 breast
[3] = test system: MDA-MB-435 melanoma
[4] = test system: SW-620 colon
[5] = test system: MCF7 breast
[6] = test system: HCT-116 colon
[7] = test system: HCC-2998 colon
[8] = test system: KM12 colon

Measured: growth

COc1ccc(/C=C/c2c(C(=O)/C=C/c3ccc(Cl)cc3)c(C)nc3ccccc23)cc1
active: [3] 2.02% | [4] -17% | [6] -64.6% | [7] -48.6%
inactive: [1] 23.2% | [2] 54.5% | [5] 26.2% | [8] 30.2%

Cc1ccc(/C=N\NC(=O)c2[nH]c3ccc(F)cc3c2-c2ccccc2)cc1
inactive: [1] 75.4% | [2] 36.8% | [4] 25.7% | [5] 15.3% | [6] 10.8%
active: [3] -13.8% | [7] -24.8% | [8] -0.0461%

C[C@]12CC[C@@H]3c4cc(OC(F)F)c(OS(N)(=O)=O)cc4CC[C@H]3[C@@H]1CC[C@@H]2OS(N)(=O)=O
inactive: [1] 43.4% | [2] 62.7% | [3] 42.8% | [5] 20.2% | [6] 20.3% | [7] 74.1% | [8] 35.6%

COc1cc2cc(Oc3ccc(NC(=O)Nc4cc(C(F)(F)F)cc(C(F)(F)F)c4)cc3)c(C)nc2cc1OCCN1CCOCC1
active: [5] 7.15%
inactive: [1] 26.1% | [2] 68.1% | [3] 22.3% | [4] 20.3% | [6] 10.3% | [7] 38.6% | [8] 13.3%

O=c1[nH][n+](-c2ccc(Br)cc2)no1
inactive: [1] 28.1% | [2] 83.1% | [3] 22.6% | [4] 36.8% | [5] 32.8% | [6] 79% | [7] 12.7% | [8] 23.3%

O=C1c2cccc3cccc(c23)C(=O)N1Nc1nc(NC2CCCCC2)nc(N2CCOCC2)n1
inactive: [1] 88.4% | [2] 110% | [3] 103% | [4] 98.1% | [5] 89.3% | [6] 93.6% | [7] 111% | [8] 98.9%

Cc1ccc(C(C)C)cc1C(=O)C[n+]1ccccc1
inactive: [1] 88.7% | [2] 95.8% | [3] 101% | [4] 106% | [5] 87.1% | [6] 79% | [7] 107% | [8] 101%

O=c1c2cc(F)ccc2sc2c(N3CCNCC3)nc3ccc(F)cc3c12
inactive: [1] 22.2% | [2] 79.8%
active: [3] -94.3% | [4] -84.4% | [5] -62.9% | [6] -61.2% | [7] -90.8% | [8] -78.4%

Cc1[nH]c(C(=O)Nc2ccc(C(=O)N3CCNCC3)cc2OC(C)C)c(Cl)c1Cl
active: [4] -55.8% | [7] -45.9%
inactive: [1] 64.1% | [2] 93% | [3] 35.9% | [5] 60% | [6] 14.5% | [8] 50.9%

COc1cc(CCCO)c(OC)c(OC)c1OC
inactive: [1] 99.4% | [2] 107% | [3] 102% | [4] 105% | [5] 104% | [6] 106% | [7] 103% | [8] 105%

CCc1ccc(Oc2c(-c3ccc(OCCc4cccc(C(F)(F)F)c4)cc3O)n[nH]c2C(F)(F)F)cc1
active: [1] 6.59% | [6] 0%
inactive: [2] 86.5% | [3] 27.1% | [5] 27.8% | [7] 89.4%

O=C1NC(=O)C(Cn2cnc3ccccc32)N1 (stereo not given)
inactive: [1] 106% | [2] 110% | [3] 100% | [4] 99.3% | [5] 92.1% | [6] 109% | [7] 103% | [8] 102%

Cc1c(C(=O)N[C@@H](Cc2ccccc2)C(=O)C(=O)NCc2ccc(F)cc2)[nH]c2ccccc2c1=O
inactive: [1] 103% | [2] 110% | [3] 101% | [4] 97.5% | [5] 91.2% | [6] 99.9% | [7] 93.8% | [8] 101%

O=C(CCc1nnc(-c2c(Cl)cccc2Cl)o1)c1nc2ccccc2[nH]1
active: [3] -0.531%
inactive: [1] 52% | [2] 56.3% | [5] 44.7% | [6] 22.1% | [7] 65.9%

CCN(CC)S(=O)(=O)c1ccc(NC(=O)CSc2nnc(C)n2-c2ccccc2)cc1
inactive: [1] 106% | [2] 117% | [3] 99.2% | [4] 105% | [5] 113% | [6] 102% | [7] 109% | [8] 104%
